# Measurements taken from PubChem BioAssay (EPA / NIEHS).
# Activity calls are given as the source filed them. Rule for the calls: active = hit-call score of the fitted dose curve at least 0.9, where 1 is the maximum; inactive = score below 0.9.
# What was measured:
# Conditions in all cases: mRNA level, 48 h; actives raise or lower the signal
# [1] = read-out: Peroxisomal acyl-coenzyme A oxidase 1 (ACOX1) gene, ACOX1 (gene 51); assay: LTEA_HepaRG_ACOX1: Life Technologies and Expression Analysis (LTEA) Assay for Peroxisomal acyl-coenzyme A oxidase 1 (ACOX1) gene using HepaRG (AID 2283467)
# Summary of the method: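 HepaRG, 48 h chemical exposure, 8-pt half-log series from 100 uM top, 0.5% DMSO vehicle, duplicates. Readout: ACOX1 mRNA by Fluidigm qRT-PCR, housekeeping-normalized; bidirectional fit vs DMSO baseline.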
# [2] = read-out: Alkaline Phosphatase, Placental (ALPP) gene, ALPP (gene 250); assay: LTEA_HepaRG_ALPP: Life Technologies and Expression Analysis (LTEA) Assay for Alkaline Phosphatase, Placental (ALPP) gene using HepaRG (AID 2283468)
# Summary of the method: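 HepaRG cells plated 48 h, then exposed in duplicate for 48 h in serum-free induction medium to 8-point half-log series from 100 uM in 0.5% DMSO. ALPP mRNA by TaqMan qRT-PCR, normalized to ACTB/GAPDH/POLR2A; bidirectional fit versus DMSO.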
# [3] = read-out: Bcl-2 (BAD) gene, BAD (gene 572); assay: LTEA_HepaRG_BAD: Life Technologies and Expression Analysis (LTEA) Assay for Bcl-2 (BAD) gene using HepaRG (AID 2283469)
# Summary of the method: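 HepaRG, 48 h exposure, 8-pt half-log curve from 100 uM in 0.5% DMSO, duplicates. Readout: TaqMan qRT-PCR for BAD mRNA, housekeeping-normalised (ACTB/GAPDH/POLR2A); gain or loss fitted against DMSO baseline.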
# [4] = read-out: Bcl-2 (BAX) gene, BAX (gene 581); assay: LTEA_HepaRG_BAX: Life Technologies and Expression Analysis (LTEA) Assay for Bcl-2 (BAX) gene using HepaRG (AID 2283470)
# Summary of the method: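 Cells were thawed, plated for 48 h, moved to serum-free induction medium and dosed for 48 h (highest concentration 100 uM, half-log steps, 0.5% DMSO). Total RNA was then analysed for BAX expression by qRT-PCR.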
# [5] = read-out: adenosine kinase (ADK) gene, ADK (gene 132); assay: LTEA_HepaRG_ADK: Life Technologies and Expression Analysis (LTEA) Assay for adenosine kinase (ADK) gene using HepaRG (AID 2283471)
# Summary of the method: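 Read-out is ADK transcript level measured by qRT-PCR and normalised to three housekeeping genes. Cells are human HepaRG, dosed for 48 h at up to 100 uM in 0.5% DMSO. Gain or loss of signal is fitted against DMSO controls.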
# [6] = read-out: Alpha-fetoprotein (AFP) gene, AFP (gene 174); assay: LTEA_HepaRG_AFP: Life Technologies and Expression Analysis (LTEA) Assay for Alpha-fetoprotein (AFP) gene using HepaRG (AID 2283472)
# Summary of the method: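 Chemicals were tested on differentiated HepaRG cells for 48 hours at eight concentrations up to 100 uM, with 0.5% DMSO as vehicle. AFP expression was then quantified by qRT-PCR and analyzed for gain or loss relative to DMSO.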
# BCL2L11 (gene 10018) = assay: LTEA_HepaRG_BCL2L11: Life Technologies and Expression Analysis (LTEA) Assay for Bcl-2 (BCL2L11) gene using HepaRG (AID 2283473)
# Summary of the method: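 Differentiated human HepaRG cells were exposed 48 h in serum-free induction medium to eight half-log concentrations up to 100 uM in 0.5% DMSO, in duplicate. BCL2L11 mRNA was quantified by TaqMan qRT-PCR, normalized to ACTB, GAPDH and POLR2A; induction or repression fitted versus DMSO.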
# [7] = read-out: Apolipoprotein A-V (APOA5) gene, APOA5 (gene 116519); assay: LTEA_HepaRG_APOA5: Life Technologies and Expression Analysis (LTEA) Assay for Apolipoprotein A-V (APOA5) gene using HepaRG (AID 2283474)
# Summary of the method: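 Differentiated HepaRG cells in serum-free induction medium, exposed 48 h in duplicate to eight half-log concentrations topping at 100 uM (0.5% DMSO). APOA5 mRNA by Fluidigm TaqMan qRT-PCR, normalized to ACTB, GAPDH and POLR2A; bidirectional fit versus DMSO.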
# [8] = read-out: Apoptosis regulator Bcl-2 (Homo sapiens) (UniProt P10415); assay: LTEA_HepaRG_BCL2: Life Technologies and Expression Analysis (LTEA) Assay for Bcl-2 gene using HepaRG (AID 2283475)
# Summary of the method: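 Plated human HepaRG cells are exposed to test chemicals for 48 h across eight concentrations from 100 uM downward in half-log steps (0.5% DMSO). BCL2 expression is then measured by qRT-PCR with housekeeping normalisation and fitted bidirectionally against vehicle.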
# [9] = read-out: Bcl-2 (BID) gene, BID (gene 637); assay: LTEA_HepaRG_BID: Life Technologies and Expression Analysis (LTEA) Assay for Bcl-2 (BID) gene using HepaRG (AID 2283476)
# Summary of the method: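 Cells are plated, cultured 48 h, switched to serum-free induction medium, then dosed 48 h (100 uM top, half-log steps, 0.5% DMSO). RNA is isolated and BID expression read by qRT-PCR.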
# Caspase-3 (Homo sapiens) = Caspase-3 (Homo sapiens) (UniProt P42574); assay: LTEA_HepaRG_CASP3: Life Technologies and Expression Analysis (LTEA) Assay for cysteine-aspartic acid protease (CASP3) using HepaRG (AID 2283477)
# Sequence of Caspase-3 (Homo sapiens) (P42574 whole entry, looked up): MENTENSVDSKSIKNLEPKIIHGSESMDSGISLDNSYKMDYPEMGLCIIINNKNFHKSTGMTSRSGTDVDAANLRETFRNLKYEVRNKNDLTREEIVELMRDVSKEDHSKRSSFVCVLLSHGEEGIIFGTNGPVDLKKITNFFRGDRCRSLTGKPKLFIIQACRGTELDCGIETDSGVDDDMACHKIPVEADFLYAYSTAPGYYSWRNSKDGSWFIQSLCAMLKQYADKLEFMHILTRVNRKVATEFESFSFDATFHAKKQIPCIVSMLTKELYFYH
# Summary of the method: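 Differentiated HepaRG cells, plated 48 h, were treated in duplicate in serum-free induction medium for 48 h with eight half-log concentrations up to 100 uM in 0.5% DMSO. CASP3 mRNA measured by qRT-PCR, normalized to ACTB, GAPDH, POLR2A.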
# [10] = read-out: Cytochrome P450 (CYP24A1), CYP24A1 (gene 1591); assay: LTEA_HepaRG_CYP24A1: Life Technologies and Expression Analysis (LTEA) Assay for Cytochrome P450 (CYP24A1) using HepaRG (AID 2283478)
# Summary of the method: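 HepaRG cells plated 48 h, then exposed in duplicate in serum-free induction medium for 48 h to 8-point half-log series from 100 uM in 0.5% DMSO. CYP24A1 mRNA by Fluidigm qRT-PCR, normalized to ACTB, GAPDH, POLR2A; bidirectional fit versus DMSO.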
# [11] = read-out: Cytochrome P450 (CYP1A2), CYP1A2 (gene 1544); assay: LTEA_HepaRG_CYP1A2: Life Technologies and Expression Analysis (LTEA) Assay for Cytochrome P450 (CYP1A2) using HepaRG (AID 2283479)
# Summary of the method: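 Differentiated human HepaRG cells in serum-free induction medium exposed 48 hours in duplicate to 8 half-log concentrations from 100 uM, 0.5% DMSO. CYP1A2 mRNA quantified by qRT-PCR, normalized to ACTB, GAPDH and POLR2A; bidirectional fitting versus DMSO.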
# [12] = read-out: cysteine-aspartic acid protease (CASP8), CASP8 (gene 841); assay: LTEA_HepaRG_CASP8: Life Technologies and Expression Analysis (LTEA) Assay for cysteine-aspartic acid protease (CASP8) using HepaRG (AID 2283480)
# Summary of the method: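 qRT-PCR readout of CASP8 mRNA, normalized to three housekeeping genes, after 48 h chemical exposure of HepaRG cells; 8-point half-log series, top 100 uM, 0.5% DMSO vehicle. Bidirectional curve fitting against DMSO baseline.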
# [13] = read-out: Cytochrome P450 (CYP2B6), CYP2B6 (gene 1555); assay: LTEA_HepaRG_CYP2B6: Life Technologies and Expression Analysis (LTEA) Assay for Cytochrome P450 (CYP2B6) using HepaRG (AID 2283481)
# Summary of the method: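 Differentiated human HepaRG cells in serum-free induction medium, dosed in duplicate for 48 h over 8 half-log concentrations topping at 100 uM (0.5% DMSO). CYP2B6 mRNA measured by TaqMan qRT-PCR, normalized to ACTB, GAPDH, POLR2A; bidirectional fit versus DMSO.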
# [14] = read-out: Cytochrome P450 2C19 (Homo sapiens) (UniProt P33261); assay: LTEA_HepaRG_CYP2C19: Life Technologies and Expression Analysis (LTEA) Assay for CYP2C19 using HepaRG (AID 2283482)
# Summary of the method: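 Differentiated HepaRG cells in serum-free induction medium exposed 48 h in duplicate, 8 concentrations from 100 uM by half-log steps in 0.5% DMSO. CYP2C19 mRNA measured by TaqMan qRT-PCR, normalized to ACTB, GAPDH, POLR2A. Bidirectional fit versus DMSO.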
# CYP2C8 (gene 1558) = assay: LTEA_HepaRG_CYP2C8: Life Technologies and Expression Analysis (LTEA) Assay for CYP2C8 using HepaRG (AID 2283483)
# Summary of the method: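 HepaRG (human liver line), 48 h chemical exposure, 8-pt half-log series from 100 uM, 0.5% DMSO vehicle. Readout: CYP2C8 transcript by qRT-PCR, housekeeping-normalized. Bidirectional fit vs DMSO baseline.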
# CYP2C9 (gene 1559) = assay: LTEA_HepaRG_CYP2C9: Life Technologies and Expression Analysis (LTEA) Assay for CYP2C9 using HepaRG (AID 2283484)
# Summary of the method: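 HepaRG, 48 h dosing, 8-pt half-log series, top 100 uM, 0.5% DMSO vehicle. Read-out: CYP2C9 transcript by TaqMan qRT-PCR, housekeeping-normalized (ACTB/GAPDH/POLR2A). Gain or loss fitted vs DMSO baseline.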
# CYP2E1 (gene 1571) = assay: LTEA_HepaRG_CYP2E1: Life Technologies and Expression Analysis (LTEA) Assay for CYP2E1 using HepaRG (AID 2283485)
# Summary of the method: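 Readout is qRT-PCR of CYP2E1 mRNA, normalized to three housekeeping genes and fitted bidirectionally against 0.5% DMSO. HepaRG cells were dosed 48 h at eight concentrations, highest 100 uM with half-log dilutions.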
# CYP4A11 (gene 1579) = assay: LTEA_HepaRG_CYP4A11: Life Technologies and Expression Analysis (LTEA) Assay for CYP4A11 using HepaRG (AID 2283486)
# Summary of the method: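 Differentiated HepaRG cells, 48 h after plating, exposed in duplicate for 48 h to 8 half-log concentrations up to 100 uM in 0.5% DMSO in serum-free induction medium. CYP4A11 mRNA measured by TaqMan qRT-PCR, normalized to ACTB, GAPDH and POLR2A.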
# Sequence of Apoptosis regulator Bcl-2 (Homo sapiens) (P10415 whole entry, looked up): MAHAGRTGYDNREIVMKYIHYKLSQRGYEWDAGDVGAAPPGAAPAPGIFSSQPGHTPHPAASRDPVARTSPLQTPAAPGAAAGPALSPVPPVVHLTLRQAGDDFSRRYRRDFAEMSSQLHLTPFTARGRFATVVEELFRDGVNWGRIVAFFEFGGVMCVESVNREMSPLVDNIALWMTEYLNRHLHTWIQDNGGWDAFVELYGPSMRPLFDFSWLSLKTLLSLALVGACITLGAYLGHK
# Sequence of Cytochrome P450 2C19 (Homo sapiens) (P33261 whole entry, looked up): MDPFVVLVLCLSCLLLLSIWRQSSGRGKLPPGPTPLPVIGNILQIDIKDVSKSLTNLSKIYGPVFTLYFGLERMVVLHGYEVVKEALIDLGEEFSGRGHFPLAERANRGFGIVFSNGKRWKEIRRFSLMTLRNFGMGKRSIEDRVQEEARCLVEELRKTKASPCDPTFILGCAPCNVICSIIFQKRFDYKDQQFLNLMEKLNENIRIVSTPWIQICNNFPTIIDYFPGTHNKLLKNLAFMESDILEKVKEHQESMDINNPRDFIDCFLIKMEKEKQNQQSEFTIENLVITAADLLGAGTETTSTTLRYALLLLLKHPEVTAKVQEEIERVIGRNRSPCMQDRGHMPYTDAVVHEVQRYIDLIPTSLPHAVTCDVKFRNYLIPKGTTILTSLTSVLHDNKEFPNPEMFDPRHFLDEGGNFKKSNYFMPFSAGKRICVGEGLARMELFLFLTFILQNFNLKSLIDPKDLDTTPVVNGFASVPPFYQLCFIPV
smiles,measurement,setting,value
Oc1ccc2ccccc2c1N=Nc1ccccc1,AC50,[1],11.1 µM (active)
same,outcome,[2],inactive
same,outcome,[3],inactive
same,outcome,[4],inactive
same,outcome,[5],inactive
same,AC50,[6],27.9 µM (active)
same,AC50,BCL2L11 (gene 10018),15.1 µM (active)
same,outcome,[7],inactive
same,AC50,[8],31.5 µM (active)
same,outcome,[9],inactive
same,outcome,Caspase-3 (Homo sapiens),inactive
same,outcome,[10],inactive
same,AC50,[11],0.232 µM (active)
same,outcome,[12],inactive
same,AC50,[13],31.5 µM (active)
same,AC50,[14],9.92 µM (active)
same,AC50,CYP2C8 (gene 1558),9.55 µM (active)
same,AC50,CYP2C9 (gene 1559),9.92 µM (active)
same,AC50,CYP2E1 (gene 1571),21.5 µM (active)
same,AC50,CYP4A11 (gene 1579),27.1 µM (active)
CC1(C)CC(N=C=O)CC(C)(CN=C=O)C1 (stereo not drawn),outcome,[1],inactive
same,outcome,[2],inactive
same,outcome,[3],inactive
same,outcome,[4],inactive
same,outcome,[5],inactive
same,outcome,[6],inactive
same,outcome,BCL2L11 (gene 10018),inactive
same,outcome,[7],inactive
same,outcome,[8],inactive
same,outcome,[9],inactive
same,outcome,Caspase-3 (Homo sapiens),inactive
same,outcome,[11],inactive
same,outcome,[12],inactive
same,outcome,[14],inactive
same,outcome,CYP2C8 (gene 1558),inactive
same,outcome,CYP2C9 (gene 1559),inactive
same,AC50,CYP2E1 (gene 1571),24 µM (active)
same,outcome,CYP4A11 (gene 1579),inactive
COc1ccc(C)cc1N,outcome,[1],inactive
same,outcome,[2],inactive
same,outcome,[3],inactive
same,outcome,[4],inactive
same,outcome,[5],inactive
same,outcome,[6],inactive
same,outcome,BCL2L11 (gene 10018),inactive
same,outcome,[7],inactive
same,outcome,[8],inactive
same,outcome,[9],inactive
same,outcome,Caspase-3 (Homo sapiens),inactive
same,outcome,[10],inactive
same,outcome,[11],inactive
same,outcome,[12],inactive
same,AC50,[13],25.6 µM (active)
same,outcome,[14],inactive
same,outcome,CYP2C8 (gene 1558),inactive
same,outcome,CYP2C9 (gene 1559),inactive
same,outcome,CYP2E1 (gene 1571),inactive
same,outcome,CYP4A11 (gene 1579),inactive
